Screen size: about 5,500 compounds; about 2,000 (36%) were called active. Not shown: some 18% with an inconclusive outcome. This is one part of the list. A number with no mark means an inactive call. Cut-off read from the data, not from the text of the source: active = normalized growth mostly below about 0.91 (no sharp cut-off); inconclusive = no clear call, values can overlap the other calls; inactive = mostly above about 0.92.
Test: chemical genetic growth profiling, strain panel (AID 1159580);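 note: tested at 20 µM; growth read once vehicle control cultures reached saturation at 30 °C; 1 = growth at the plate median or of vehicle wells; lower values mean less growth of the strain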
Conditions: growth OD
[1] = S. cerevisiae deletion strains, locus YAL013W, strain DEP1, hits give low values
[2] = S. cerevisiae deletion strains, locus YBR229C, strain ROT2, hits give low values
[3] = S. cerevisiae deletion strains, locus YDL101C, strain DUN1, hits give low values
[4] = S. cerevisiae deletion strains, locus YDR150W, strain NUM1, hits give low values
[5] = S. cerevisiae deletion strains, locus YEL061C, strain CIN8, hits give low values
[6] = S. cerevisiae deletion strains, locus YGR078C, strain PAC10, hits give low values
[7] = S. cerevisiae deletion strains, locus YHR030C, strain SLT2, hits give low values
[8] = S. cerevisiae deletion strains, locus YHR087W, strain rtc3, hits give low values
[9] = S. cerevisiae deletion strains, locus YJR043C, strain POL32, hits give low values
[10] = S. cerevisiae deletion strains, locus YJR075W, strain HOC1, hits give low values
[11] = S. cerevisiae deletion strains, locus YLR039C, strain RIC1, hits give low values
[12] = S. cerevisiae deletion strains, locus YLR058C, strain SHM2 (second series), hits give low values
[13] = S. cerevisiae deletion strains, locus YLR085C, strain ARP6, hits give low values
[14] = S. cerevisiae deletion strains, locus YLR262C, strain YPT6, hits give low values
[15] = S. cerevisiae deletion strains, locus YML094W, strain GIM5, hits give low values
[16] = S. cerevisiae deletion strains, locus YMR219W, strain ESC1, hits give low values
[17] = S. cerevisiae deletion strains, locus YMR263W, strain SAP30, hits give low values
[18] = S. cerevisiae deletion strains, locus YNL153C, strain GIM3, hits give low values
[19] = S. cerevisiae deletion strains, locus YNL298W, strain CLA4 (second series), hits give low values
[20] = S. cerevisiae deletion strains, locus YNL322C, strain KRE1, hits give low values
[21] = S. cerevisiae deletion strains, locus YNR030W, strain Alg12, hits give low values
[22] = S. cerevisiae deletion strains, locus YPL055C, strain LGE1, hits give low values
[23] = S. cerevisiae deletion strains, locus YPL241C, strain CIN2, hits give low values
[24] = S. cerevisiae deletion strains, locus YPR135W, strain CTF4, hits give low values
[25] = S. cerevisiae strains, strain wild type, hits give low values
[26] = S. cerevisiae deletion strains, locus YCL061C, strain MRC1, hits give low values
[27] = S. cerevisiae deletion strains, locus YJL187C, strain SWE1, hits give low values
[28] = S. cerevisiae deletion strains, locus YOL006C, strain TOP1, hits give low values

## Cc1ccc(Sc2nc(C)c([N+](=O)[O-])c(C)c2C#N)cc1
[1]
  normalized growth: 0.969
[2]
  normalized growth: 0.982
[3]
  normalized growth: 0.997
[4]
  normalized growth: 0.99
[5]
  normalized growth: 0.934
[6]
  normalized growth: 0.979
S. cerevisiae deletion strains, locus YGR229C, strain SMI1, hits give low values
  normalized growth: 0.978
[7]
  normalized growth: 0.625 (active)
[8]
  normalized growth: 0.975
[9]
  normalized growth: 0.967
[10]
  normalized growth: 0.952
S. cerevisiae deletion strains, locus YKL190W, strain CNB1, hits give low values
  normalized growth: 0.977
[11]
  normalized growth: 0.664 (active)
[12]
  normalized growth: 0.969
[13]
  normalized growth: 0.883
[14]
  normalized growth: 0.732 (active)
[15]
  normalized growth: 1.01
[16]
  normalized growth: 0.979
[17]
  normalized growth: 0.97
S. cerevisiae deletion strains, locus YMR307W, strain GAS1, hits give low values
  normalized growth: 0.763
[18]
  normalized growth: 0.994
[19]
  normalized growth: 0.947
[20]
  normalized growth: 0.974
[21]
  normalized growth: 0.965
[22]
  normalized growth: 0.963
[23]
  normalized growth: 1.06
[24]
  normalized growth: 0.828
[25]
  normalized growth: 0.974

## NC(=S)CS(=O)(=O)c1ccc(C(F)(F)F)cc1
[1]
  normalized growth: 0.977
[2]
  normalized growth: 1.01
[26]
  normalized growth: 1.02
[3]
  normalized growth: 1.03
[4]
  normalized growth: 0.998
[5]
  normalized growth: 1.03
[6]
  normalized growth: 1.01
[7]
  normalized growth: 1.03
[8]
  normalized growth: 1.01
[27]
  normalized growth: 1.02
[9]
  normalized growth: 1.01
[10]
  normalized growth: 1.02
[11]
  normalized growth: 1.09
[12]
  normalized growth: 1.02
[13]
  normalized growth: 1.23 [resistant] (active)
[14]
  normalized growth: 1.07
[15]
  normalized growth: 1.01
[16]
  normalized growth: 1.02
[17]
  normalized growth: 1.04
S. cerevisiae deletion strains, locus YNL128W, strain TEP1, hits give low values
  normalized growth: 1.03
[18]
  normalized growth: 1.02
[19]
  normalized growth: 1.03
[20]
  normalized growth: 1
[21]
  normalized growth: 0.992
[28]
  normalized growth: 1.23
[22]
  normalized growth: 0.952
[23]
  normalized growth: 1.09
[24]
  normalized growth: 0.969

## CC(=O)CS(=O)(=O)c1ccc(Cl)cc1
[1]
  normalized growth: 1.02
[2]
  normalized growth: 1.01
[26]
  normalized growth: 1.01
[3]
  normalized growth: 1.01
S. cerevisiae deletion strains, locus YDL134C, strain PPH21, hits give low values
  normalized growth: 1
[4]
  normalized growth: 0.969
[5]
  normalized growth: 1.02
[6]
  normalized growth: 1
[7]
  normalized growth: 1
[8]
  normalized growth: 0.998
[27]
  normalized growth: 0.995
[9]
  normalized growth: 0.988
[10]
  normalized growth: 0.995
[11]
  normalized growth: 1.02
[12]
  normalized growth: 1
[13]
  normalized growth: 1.04
[14]
  normalized growth: 1.03
[15]
  normalized growth: 1.02
[16]
  normalized growth: 1.01
[17]
  normalized growth: 0.969
[18]
  normalized growth: 0.995
[19]
  normalized growth: 0.992
[20]
  normalized growth: 1.01
[21]
  normalized growth: 1
[28]
  normalized growth: 1.01
[22]
  normalized growth: 1
[23]
  normalized growth: 1.02
[24]
  normalized growth: 0.933
[25]
  normalized growth: 1

Reference: PubChem BioAssay AID1159580 (chemical genetic matrix, 2015)
